Sampled rows, rich in hits. Any-hit rate of the full collection: about 6.5%.
IL-1B inflam inh: qHTS for Inhibitors of Inflammasome Signaling: IL-1-beta AlphaLISA Primary Screen; THP-1 LPS/ATP IL-1B secretion, AlphaLISA, 16 h; stronger effect = lower value; activity change, % at 57.5 µM; 360,000 compounds, 4.7% hits; in the data active = activity change below about -50%; inconclusive = mostly about -30% to -49%; also: % is scaled to controls: 0 for no effect and ±100 for the full control effect
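Secreted IL-1B measured by AlphaLISA bead assay after 16 h compound exposure of THP-1 cells; compounds (final up to 57.5 uM) added 1 h before LPS (250 ng/mL) and ATP (1.25 mM) stimulation; lower signal means less secretion.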
HepG2 tox: qHTS for Inhibitors of TGF-b: Cytotox Counterscreen | HepG2 CAGA-GFP viability, ATP luminescence, 18 h | Potency, µM (doses to about 46.1 µM), for inactives: at the highest dose activity change, negative = cytotoxicity, actives largely listed as cytotoxic | 410,000 compounds, 0.76% hits | AID 588856, 2011; also: potency is read from the fitted curve at half-maximal effect
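HepG2 CAGA-GFP cells (1000/well, DMEM with 1% FBS) received compound, then TGF-beta at 500 pg/mL final, and were incubated 18 hours at 37 degrees C. Viability was read by CellTiter-Glo luminescence. Media-only wells were set as complete cell-killing and DMSO as no toxicity.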
Giardia kill: Small Molecules that selectively kill Giardia lamblia: qHTS | Giardia lamblia trophozoite viability | activity change, % at 7.66 µM, hits read low | 340,000 compounds, 0.15% hits | AID 540267, 2011; in the data active = activity change below about -80%; inconclusive = between about -30% and that limit;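 also: parasites exposed to compound for two days anaerobically before the ATP read; % is scaled to controls: 0 for no effect and ±100 for the full control effect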
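Giardia trophozoites, 100 cells per well, were exposed to compounds for 48 hrs at 37 deg C under anaerobic conditions; viability was then read as ATP content by bioluminescence after 15-30 min at room temperature.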
HT1080 IDH1KD tx: qHTS for induction of synthetic lethality in tumor cells producing 2HG: qHTS for the HT-1080-IDH1KD cell line. HT-1080 IDH1 knockdown viability, ATP luminescence, 48 h. Potency, µM (highest dose often 46.1 µM), inactives show at the top dose activity, negative = toxicity, most hits filed as cytotoxic. 360,000 compounds, 2% hits. AID 686971, 2013;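 also: potency is read from the fitted curve at half-maximal effect; 0% = DMSO wells and -100% = cell-free medium wells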
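CellTiter-Glo luminescence after 48 h compound exposure at 37 degrees C of IDH1-knockdown HT-1080 cells in 5% FBS RPMI. %Activity scaled between DMSO wells and cell-free media wells, with curves fitted and assigned curve classes.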
HT1080NT lethal: qHTS for induction of synthetic lethality in tumor cells producing 2HG: qHTS for the HT-1080-NT fibrosarcoma cell line; HT-1080-NT fibrosarcoma viability, CellTiter-Glo ATP luminescence, 48 h; Potency, µM (highest dose often 46.1 µM), without a hit: at the highest dose activity, negative = less viability, actives largely listed as cytotoxic; 360,000 compounds, 1.6% hits; AID 686970, 2013;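 also: NT is the 2HG producing partner of a matched IDH1 knockdown line; potency is read from the fitted curve at half-maximal effect; 0% = DMSO-treated cells and -100% = media-only wells without cells; nearly all actives have a fitted effect of over 55% in size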
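Toxicity toward the 2HG-producing NT line was scored as %Activity, normalised to DMSO and no-cell wells, from CellTiter-Glo luminescence after 48 hours' treatment.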
TGFb inhibitor: qHTS for Inhibitors of TGF-b; AID 588855, 2011; 410,000 compounds, 1.2% hits; Potency, µM (doses to about 46.1 µM), for the others: at the highest dose activity, negative = inhibition, most hits filed as inhibitors; HepG2 CAGA-GFP TGF-b/SMAD3 reporter, GFP fluorescence, 18 h; TGF-beta stimulated, 500 pg/mL final; also: potency is read from the fitted curve at half-maximal effect; % is scaled to controls: 0 for no effect and ±100 for the full control effect; nearly all actives have a fitted effect of over 65% in size
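Read-out: total well GFP (ex488/em500-530) summed from mean per-cell fluorescence. Cells: HEPG2 CAGA-GFP, 1% FBS DMEM, 18 h at 37 degrees C with 500 pg/mL final TGF-beta. Unstimulated wells served as the full-inhibition control; stimulated DMSO wells = 0%.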
Active calls of the source: *; ? = inconclusive; · = no result given. Unless noted, calls follow the shape of the dose curve; as a rule, active = well fitted curve in the direction sought with a large enough effect; inconclusive = small, poorly fitted or top-dose-only effect, or another doubt; inactive = no such curve, though single readings can be large; an effect the other way counts as inactive or inconclusive.

SMILES	IL-1B inflam inh	HepG2 tox	Giardia kill	HT1080 IDH1KD tx	HT1080NT lethal	TGFb inhibitor
Cc1ccc(N(C)S(=O)(=O)c2cccc(C(=O)OCC(=O)N(C)Cc3ccccc3)c2)cc1	6	-17%	·	5%	-3%	-1%
COc1cc(/C=C2/NC(=O)N(Cc3ccccc3F)C2=O)cc(OC)c1OC	?	-26%	-22	-23%	-6%	12%
CC(=O)c1cc2c(cc1NC(=O)c1ccc(-n3nc(C)cc3C)cc1)OCO2	?	-12%	-13	22%	2%	3%
COc1cccc(CNC(=O)CCC2CCCN(C(=O)c3cc4ccccc4o3)C2)c1 (stereo not drawn)	-90*	-18%	-2	-7%	-3%	-19%
CCCC(=O)Nc1cc(-c2nn(C)c(=O)c3ccccc23)ccc1OC	15	-15%	5	-7%	-2%	8%
Cc1ccc(S(=O)(=O)NC(=O)Nc2ccc(N(C)C)cc2)cc1	-80*	-94%	-23	?	-29%	?
CSc1nc2ccccc2cc1/C=C(\C#N)c1ccccc1	0	-4%	-7	18µM*	?	-3%
O=c1oc(-c2ccccc2)cc(Cl)c1Cl	-100*	-97%	28	9.2µM*	16µM*	11µM*
COc1ccc(Nc2ccc(Nc3ccc(OC)cc3)nn2)cc1	26	-38%	-9	13%	19%	-25%
O=C(NC1CCN(CC(=O)N(c2ccccc2)c2ccccc2)CC1)c1ccc([N+](=O)[O-])cc1	-19	-20%	1	-2%	-15%	1%
COc1cc(/C=C2/C(=O)NN(c3cccc(C)c3)C2=O)ccc1OC(=O)c1ccco1	-69*	-79%	-22	?	?	?
CCOC(=O)C1CCN(C(=O)c2ccc(NS(=O)(=O)c3ccc(F)cc3C)cc2)CC1	-97*	-9%	9	-5%	-3%	2%
CC(C)C(NC(=O)c1ccc(Cl)cc1Cl)C(=O)N1CCN(S(=O)(=O)c2ccccc2)CC1 (stereo not drawn)	-14	12%	5	-8%	-2%	27%
COc1cc(OC)cc(-c2cc3nc(C)c(CCC(=O)O)c(=O)n3[nH]2)c1	0	-26%	13	-26%	-20%	-23%
N#Cc1c(NCCCO)nc(-c2ccccc2)c2c1CCCC2	14	-31%	-4	-29%	-16%	-2%
Cc1cccc(CCN(C(=O)c2csnn2)C(C(=O)NC2CCCC2)c2ccco2)c1 (stereo not drawn)	-85*	-4%	3	-13%	-18%	?
O=[N+]([O-])C(/C=C(\Cl)[N+](=O)[O-])=C1N(Cc2ccc(Cl)nc2)CCN1Cc1ccc(Cl)nc1	-8	20µM*	-9	?	?	?
O=C(NC(=S)Nc1ccc(S(=O)(=O)Nc2nccs2)cc1)c1ccccc1	35	16µM*	-11	1%	2%	-9%
CC1(C(=O)NCC2CCCCC2)CCN1CCc1ccccc1 (stereo not drawn)	6	-46%	·	-20%	-25%	?
COc1cc(Br)cc(CNc2ccc(F)c([N+](=O)[O-])c2)c1O	-95*	-32%	11	?	-26%	?
Cc1cc(C)n(-c2ccc(C(=O)Nc3ccc4c(c3)OCO4)cc2)n1	-54*	-10%	9	-9%	-10%	7%
O=C(NCCc1ccccc1Cl)c1ccc(Cn2c(=O)c3cccn3c3cccnc32)cc1	·	10µM*	·	·	·	?
CS(=O)(=O)c1ncc(Cl)c(C(=O)Nc2ccc(N3CCOCC3)cc2)n1	-102*	-101%	-1	1.6µM*	3.5µM*	?
CCC(=O)/C=C1/Sc2ccccc2N1CC	-2	7%	-2	0%	-2%	-9%
COc1ccc(Cl)cc1C(=O)Nc1ccc(NC(=O)C(C)C)cc1	-60*	3%	-19	?	-17%	-9%
SMILES	IL-1B inflam inh	HepG2 tox	Giardia kill	HT1080 IDH1KD tx	HT1080NT lethal	TGFb inhibitor
Cc1cc(C)c(S(=O)(=O)Nc2ccccc2)c(C)c1	7	10%	2	-7%	1%	?
Cc1ccc(CCNC(=O)C2CCN(S(=O)(=O)c3cccc4nsnc34)CC2)cc1	-10	-10%	-5	2%	1%	-11%
COc1ccc(C2=NC(CO)(CO)CO2)cc1	27	-1%	4	7%	3%	4%
NC(=O)C1=CC2C3C=CC2(O)C(=O)OC3O1 (stereo not drawn)	-96*	13µM*	-5	21µM*	?	11µM*
O=C1NCC(COCc2ccccc2)O1 (stereo not drawn)	-5	3%	-8	9%	13%	17%
COc1ccc(NC(=O)CN(c2cc(C)cc(C)c2)S(=O)(=O)c2c(C)noc2C)cc1Cl	·	-43%	·	·	·	-59%
CN1CCN(C2=NC(=O)/C(=C/c3cn[nH]c3-c3ccccc3)S2)CC1	?	26%	-7	14%	23%	26%
OC[C@@H]1CN(Cc2ccc(F)cc2)C[C@H](n2cnc3c(N4CCCC4)ncnc32)O1	-91*	-12%	·	22%	?	3%
CNc1nc(NCCOc2ccccc2Cl)c2sccc2n1	?	-24%	·	-22%	?	?
CC1CCN(Cc2c(C(=O)N/N=C/c3ccc(C(F)(F)F)cc3)nnn2-c2nonc2N)CC1	-5	-53%	1	26µM*	?	?
CCC(=O)NCCc1sc2nc(-c3ccc(OC)cc3)nn2c1C	·	3%	·	·	·	-10%
